Source: the supplement of paper PMC6089552
Out of some 3,200 compounds screened, about 300 (9.4%) showed activity. For the sample, actives were picked, then their nearest neighbours and some compounds at random.

System: A673/TR/shEF
Assay: cell viability (LOESS-normalised, relative to median of negative controls) (log2 ratio); higher = more viable cells (less compound effect), active = hit call of the paper (over 3 MAD below the median)
Conditions: treatment time: 72 h
Outline: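 A673/TR/shEF Ewing sarcoma cells (1,500 per well, 384-well plates) were grown with or without doxycycline to induce EWS-FLI1 shRNA knockdown, starting 24 h before compounds. Library compounds at two or more concentrations, with DMSO controls, were added for three days. Cell viability was read by CellTiter-Glo luminescence on an Envision reader, then LOESS-corrected per plate, divided by the median of negative controls and log2-transformed. Hits were wells at least three median absolute deviations from the median of all screened wells.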

[1] = 0.25 µM, library screen: screen1, EWS-FLI1 expression: high (no doxycycline)
[2] = 0.25 µM, library screen: screen1, EWS-FLI1 expression: low (doxycycline-induced shRNA knockdown)
[3] = 2.5 µM, library screen: screen1, EWS-FLI1 expression: high (no doxycycline)
[4] = 2.5 µM, library screen: screen1, EWS-FLI1 expression: low (doxycycline-induced shRNA knockdown)
[5] = 0.25 µM, library screen: screen2, EWS-FLI1 expression: high (no doxycycline)
[6] = 0.25 µM, library screen: screen2, EWS-FLI1 expression: low (doxycycline-induced shRNA knockdown)
[7] = 2.5 µM, library screen: screen2, EWS-FLI1 expression: high (no doxycycline)
[8] = 2.5 µM, library screen: screen2, EWS-FLI1 expression: low (doxycycline-induced shRNA knockdown)
[9] = 0.103 µM, library screen: screen3, EWS-FLI1 expression: high (no doxycycline)
[10] = 0.103 µM, library screen: screen3, EWS-FLI1 expression: low (doxycycline-induced shRNA knockdown)
[11] = 0.308 µM, library screen: screen3, EWS-FLI1 expression: high (no doxycycline)
[12] = 0.308 µM, library screen: screen3, EWS-FLI1 expression: low (doxycycline-induced shRNA knockdown)
[13] = 0.926 µM, library screen: screen3, EWS-FLI1 expression: high (no doxycycline)
[14] = 0.926 µM, library screen: screen3, EWS-FLI1 expression: low (doxycycline-induced shRNA knockdown)
[15] = 2.8 µM, library screen: screen3, EWS-FLI1 expression: high (no doxycycline)
[16] = 2.8 µM, library screen: screen3, EWS-FLI1 expression: low (doxycycline-induced shRNA knockdown)
[17] = 8.3 µM, library screen: screen3, EWS-FLI1 expression: high (no doxycycline)
[18] = 8.3 µM, library screen: screen3, EWS-FLI1 expression: low (doxycycline-induced shRNA knockdown)
[19] = 25 µM, library screen: screen3, EWS-FLI1 expression: high (no doxycycline)
[20] = 25 µM, library screen: screen3, EWS-FLI1 expression: low (doxycycline-induced shRNA knockdown)

Measured: cell viability (log2)

COc1ccc(OC)c(CN2CCN(Cc3ccco3)CC2)c1
inactive: [1] 0.136 | [2] 0.00829 | [3] 0.0712 | [4] 0.0546

C=C1C[C@]23C[C@@]1(O)CC[C@H]2[C@@]12C=C[C@H](O)C(C)(C(=O)O1)[C@H]2[C@@H]3C(=O)O
inactive: [1] 0.0797 | [2] -0.049 | [3] 0.109 | [4] 0.00256

CC(C)C[C@H](NC(=O)[C@@H](O)[C@H](N)Cc1ccccc1)C(=O)O
inactive: [5] 0.185 | [6] -0.00499 | [7] 0.106 | [8] 0.0581

CC(C)C[C@H](NC(=O)[C@H](Cc1ccccc1)NC(=O)c1cnccn1)B(O)O
active: [9] -0.242 | [11] -2.56 | [12] -0.914 | [13] -3.95 | [14] -1.75 | [15] -4.24 | [16] -4.06 | [17] -4.26 | [18] -3.84 | [19] -4.26 | [20] -4.16
inactive: [10] -0.0845

CC(C)C[C@H](NC(=O)[C@H](O)[C@H](N)Cc1ccccc1)C(=O)O
inactive: [5] 0.14 | [6] 0.0402 | [7] 0.0931 | [8] 0.0118

O=C(Nc1ccccc1Cl)C1c2ccccc2Oc2ccccc21
inactive: [1] 0.0923 | [2] 0.0427 | [3] 0.118 | [4] 0.00942

COC1CCC2(C)C(CCC3C2CCC2(C)C(C(C)CCCC(C)C)CCC32)C1 (centres undefined)
inactive: [1] -0.00918 | [2] 0.0236 | [3] 0.0903 | [4] 0.091

CCCCOc1ccc(OCCCN2CCOCC2)cc1
inactive: [1] 0.172 | [2] 0.0279 | [3] 0.124 | [4] 0.0578

CCN1CCCC(OC(=O)C(c2ccccc2)c2ccccc2)C1 (centres undefined)
inactive: [1] 0.0616 | [2] 0.0736 | [3] 0.223 | [4] -0.0423

CCCCCCCCCC(=O)NC(CN1CCOCC1)C(O)c1ccccc1 (centres undefined)
active: [5] -0.53 | [6] -0.533 | [7] -1.39 | [8] -2.57

Cc1ccc(C(=O)NCCSc2ccccn2)cc1
inactive: [1] 0.109 | [2] 0.00816 | [3] 0.117 | [4] -0.0564

Cn1cnnc1SCC(=O)N1c2ccccc2C(C)(c2ccccc2)CC1(C)C (centres undefined)
inactive: [1] 0.078 | [2] 0.058 | [3] 0.127 | [4] 0.198

C[C@@H]1CC[C@H]2[C@](C)(CO)[C@@H](O)CC[C@]2(C)[C@@]12CC[C@@](CO)(CCO)O2
inactive: [1] 0.0457 | [2] -0.0603 | [3] 0.0942 | [4] 0.112

CC(C)(C)c1onc(OCP(=O)(O)O)c1CC(N)C(=O)O (centres undefined)
inactive: [5] -0.0656 | [6] 0.0767 | [7] 0.0137 | [8] 0.0837

N=C1C=CC(=C(c2ccc(N)cc2)c2ccc(N)cc2)C=C1
active: [1] -0.412 | [2] -0.563 | [3] -3.76 | [4] -3.35

CCOC(=O)c1ccc(N)cc1
inactive: [1] 0.113 | [2] 0.151 | [3] 0.0778 | [4] 0.18

N=C(N)c1ccc(N)cc1
inactive: [5] 0.132 | [6] 0.0859 | [7] 0.0987 | [8] 0.121

CC(C)c1c(O)c(-c2cc3c(c(C(C)C)c2O)CCC2C(C)(C)CCCC32C)cc2c1CCC1C(C)(C)CCCC21C (centres undefined)
inactive: [1] 0.108 | [2] 0.109 | [3] 0.0993 | [4] 0.112

COC1=C(OC)C(=O)C(C/C=C(\C)CC/C=C(\C)CC/C=C(\C)CC/C=C(\C)CC/C=C(\C)CC/C=C(\C)CC/C=C(\C)CC/C=C(\C)CC/C=C(\C)CCC=C(C)C)=C(C)C1=O
inactive: [1] 0.0717 | [2] 0.153 | [3] 0.193 | [4] 0.233

COc1c(C)c2c(c(O)c1C/C=C(\C)CCC(=O)OCCN1CCOCC1)C(=O)OC2
inactive: [9] 0.051 | [10] 0.0315 | [11] 0.00041 | [12] 0.00916 | [13] -0.00635 | [14] 0.0426 | [15] 0.0529 | [16] 0.0135 | [17] -0.0785 | [18] 0.0651
active: [19] -0.48 | [20] -0.33

COc1c(C)c2c(c(O)c1C/C=C(\C)CCC(=O)O)C(=O)OC2
active: 25 µM, library screen: screen2, EWS-FLI1 expression: high (no doxycycline) -0.533 | 25 µM, library screen: screen2, EWS-FLI1 expression: low (doxycycline-induced shRNA knockdown) -0.259 | [19] -0.488 | [20] -0.403
inactive: 0.025 µM, library screen: screen2, EWS-FLI1 expression: high (no doxycycline) 0.0161 | 0.025 µM, library screen: screen2, EWS-FLI1 expression: low (doxycycline-induced shRNA knockdown) 0.0434 | [9] 0.108 | [10] 0.173 | [1] 0.047 | [2] -0.0419 | [5] 0.0974 | [6] 0.108 | [11] 0.00407 | [12] 0.0569 | [13] 0.0822 | [14] 0.0245 | [3] 0.0367 | [4] 0.00349 | [7] 0.137 | [8] -0.00198 | [15] 0.147 | [16] 0.096 | [17] -0.0618 | [18] -0.0369

C(#CC12CC3CC(CC(C3)C1)C2)CN1CCOCC1
inactive: [1] 0.0887 | [2] 0.0273 | [3] 0.163 | [4] 0.0455

Brc1ccccc1CN1CCN(Cc2ccco2)CC1
inactive: [1] 0.15 | [2] 0.0476 | [3] 0.0744 | [4] 0.0303

Cn1c(=O)[nH]c(=O)c2[nH]cnc21
inactive: [1] 0.136 | [2] -0.0262 | [3] 0.111 | [4] 0.0112

C=C(C)C1COc2cc3oc(=O)ccc3cc2O1 (centres undefined)
inactive: [1] 0.0489 | [2] 0.0843 | [3] 0.0665 | [4] 0.127

COc1ccc2c(c1)OC[C@@H](Cc1ccc(OC)c(OC)c1)[C@H]2O
inactive: [1] 0.0776 | [2] -0.01 | [3] 0.0904 | [4] -0.0561

C[N+]1(C)C2CC[C@H]1CC(OC(=O)C(O)c1ccccc1)C2 (some centres undefined)
inactive: [1] 0.0981 | [2] 0.0981 | [3] 0.164 | [4] -0.0226
